DRD3 antagonist – blocks the human D3 dopamine receptor | P35462 | D3R cells, DiscoveRx beta-arrestin luminescence, antagonist mode; hits give low values | max response, negative = inhibition, % | 360,000 tested, 2.5% active; in the data active = max response below about -50%; inconclusive = no clear call, values can overlap the other calls
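Cells plated overnight at 1500 cells/well, then exposed to library compounds with dopamine controls for 90 minutes at 37 degrees C. DiscoveRx reagent added for 30–60 minutes at room temperature; luminescence read, quantitative HTS format.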
DRD3 agonist – agonists of human D3 dopamine receptor. D3R DiscoveRx beta-arrestin cells, luminescence, 90 min. AID 652048. max activation, %. 410,000 tested, 0.58% active; in the data active = max activation above about 30%
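Cells at 1500/well, incubated overnight, then treated with pinned compounds (dopamine as control) for 90 min at 37 degrees C. DiscoveRx reagent added for 30 - 60 minutes at room temperature; luminescence read.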
IDH1 R132H inh – human IDH1 R132H inhibition. O75874. IDH1-R132H enzyme, NADPH consumption, diaphorase/resazurin fluorescence. Potency, µM (series often up to 76.6 µM), most hits filed as inhibitors. 390,000 tested, 0.093% active; also: nearly all actives have a fitted effect of over 65% in size
Target sequence (O75874 whole entry R132H, stated change not applied): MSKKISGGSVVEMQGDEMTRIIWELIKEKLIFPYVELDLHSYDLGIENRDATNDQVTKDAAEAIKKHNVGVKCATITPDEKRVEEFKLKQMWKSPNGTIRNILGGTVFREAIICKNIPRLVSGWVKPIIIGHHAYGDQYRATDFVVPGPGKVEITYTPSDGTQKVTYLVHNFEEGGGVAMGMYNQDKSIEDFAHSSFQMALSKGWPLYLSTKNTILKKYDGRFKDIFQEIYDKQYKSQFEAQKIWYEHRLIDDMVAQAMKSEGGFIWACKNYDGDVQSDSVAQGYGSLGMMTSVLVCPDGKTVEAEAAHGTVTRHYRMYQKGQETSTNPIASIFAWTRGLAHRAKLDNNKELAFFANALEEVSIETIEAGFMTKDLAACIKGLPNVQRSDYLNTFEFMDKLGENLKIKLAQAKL
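IDH1-R132H (0.5 ug/mL) preincubated 30 min with compound, then NADPH (0.016 mM) and alpha-KG (2 mM) added; 80 min at RT, pH 7.5. Remaining NADPH coupled via diaphorase/resazurin to fluorescence (540/590 nm); concentration-response curves normalized to no-enzyme control.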
Integrin act MD – activators of alpha7 integrin expression for muscular dystrophy | alpha7betagal myoblasts, beta-gal FDG fluorescence, 48 h | Potency, µM (doses to about 38.3 µM), usual class: activators | 350,000 tested, 0.064% active | AID 624291; also: nearly all actives have a fitted effect of over 60% in size
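Alpha7betagal+/- myoblasts (passage 13) were plated 16-24 hr, then exposed to compounds (1:260 dilution of DMSO stock) for 48 hours at 37C. After MPER lysis, β-galactosidase reporter activity was read as FDG fluorescence (ex 480/em 540) after 30 minutes.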
B2AR arrestin – recruits beta-arrestin to the human beta2-adrenergic receptor. P07550. beta-arrestin recruitment to beta2AR, cell-based reporter. Potency, µM (doses to about 46.1 µM), most hits filed as activators. 330,000 tested, 0.02% active; also: nearly all actives have a fitted effect of over 65% in size
Hits are given with their value; - = inactive; ? = inconclusive; . = no result given. Only some compounds are listed: those with a hit (about 2.9% of all), similar ones and a draw of the others. Unless noted, calls follow the shape of the dose curve; as a rule, active = well fitted curve in the direction sought with a large enough effect; inconclusive = small, poorly fitted or top-dose-only effect, or another doubt; inactive = no such curve, though single readings can be large; an effect the other way counts as inactive or inconclusive.

SMILES	DRD3 antagonist	DRD3 agonist	IDH1 R132H inh	Integrin act MD	B2AR arrestin
Cc1ccc(C)c(S(=O)(=O)NC(C)C(=O)Nc2ccc(-c3nc4ccccc4s3)cc2)c1 (configuration not stated)	-	51	-	-	-
Cc1cccc(C(=O)OCC(=O)NC(=O)NC2CCCCC2)c1	-117.4	-	-	-	.
O=C(c1cc(C2CCCCN2C(=O)CCCc2ccccc2)on1)N1CCOCC1 (configuration not stated)	-51	-	.	.	.
COc1cc(/C=N/NC(=O)CCn2c3ccccc3c3ccccc32)cc(OC)c1OC	-	42	-	-	-
C/C(=N\Nc1cc(N2CCCCC2)nc(C)n1)c1ccc(Br)cc1	-	67	-	-	-
C=CCSC1=N/C(=C\c2ccc3c(c2)OCO3)C(=O)S1	-	-	-	-	-
CC(C)N1CC=C2C(C#N)=C(N)C(C#N)(C#N)C(c3ccccc3)C2C1 (configuration not stated)	-76.7	-	?	-	-
O=C(NCc1ccc2c(c1)OCO2)c1nc(S(=O)(=O)Cc2ccccc2)ncc1Cl	-66	-	-	-	-
COCCNC(=O)c1c(CSc2ccccc2)noc1C(=O)NCc1ccccc1	-	-	-	-	-
CCCN1C(=O)/C(=c2\sc3nc(=O)c(Cc4ccc(C)cc4)nn3c2=O)c2ccccc21	-	-	-	-	-
COc1ccc(CN(C(=O)Cc2coc3ccc(C)cc23)C2CCS(=O)(=O)C2)cc1 (configuration not stated)	.	-	-	.	.
CC(C)C[C@H]1CN(CCCC[C@H]2CNC(=O)C(=O)N2CCC2CCCCC2)C(=O)C(=O)N1CCC1CCCCC1	-	-	.	.	.
CN1N=C(C(=O)N2CCCC(N3CCN(c4ccc(F)cc4)CC3)C2)CCC1=O (configuration not stated)	-	-	-	-	-
CCOC(=O)C1=C(CSc2nc3ccccc3s2)NC(=O)NC1c1cc(C)ccc1C (configuration not stated)	-	31	-	-	-
COc1ccccc1C(=O)OCc1cc(=O)n2nc(C3CCCCC3)sc2n1	.	-	-	.	.
CN(C)CCCOc1ccc(Cl)cc1Br	?	-	-	-	-
COc1cc(C2c3c(oc4ccccc4c3=O)C(=O)N2c2nncs2)cc(OC)c1OC (configuration not stated)	.	-	-	.	.
CCC(=O)OCCNc1cc(SCCC(=O)OC)c2nonc2c1[N+](=O)[O-]	-	-	-	-	-
Cc1cc(C)c2c(=O)n(CC(=O)NCCCN3CCN(c4ccccc4F)CC3)sc2n1	-70	-	-	-	-
O=C(COC(=O)c1ccccc1Cl)Nc1cccnc1Cl	-	-	-	-	-
CCCn1cc(S(=O)(=O)c2ccccc2)c(=O)c2cc(F)c(N3CCCC3)cc21	.	-	-	.	.
O=C(NCc1ccc(-c2csnn2)cc1)c1cccs1	-50.7	-	-	-	-
O=C(Nc1ccccc1)c1ccc(S(=O)(=O)NCc2cccnc2)cc1	-	-	-	-	-
CN(CCOc1ccccc1)CCOc1ccccc1	-87	-	-	-	-
O=C(c1ccco1)N1CCN(Cc2cccc3ccccc23)CC1	-	32	-	-	-
SMILES	DRD3 antagonist	DRD3 agonist	IDH1 R132H inh	Integrin act MD	B2AR arrestin
CC(C)NC(=O)CN1CCN(c2ncccn2)CC1	-54.3	-	-	-	-
CC(=O)Nc1ccc(Sc2ccc([N+](=O)[O-])o2)cc1	-74.1	-	-	-	.
O=C(C[n+]1ccccc1)N1CCCc2ccccc21	-53	-	-	-	-
O=C(NNC1=Nc2cccc3cccc1c23)c1ccc(Br)cc1	-97.3	-	-	-	-
Cc1cccc(NC(=O)c2cc(S(=O)(=O)c3ccccc3)ccc2Cl)c1	-	-	-	-	-
CO/N=C(\C(=O)N[C@@H]1C(=O)N2C(C(=O)[O-])=C(C[n+]3ccc(N)n3CCO)CS[C@H]12)c1csc(N)n1	.	-	.	.	.
O=C(NCc1ccco1)c1ccc2c(c1)N(Cc1ccc(F)cc1)C(=O)c1ccccc1S2(=O)=O	.	-	.	.	.
COc1ccc(N2C(=O)Cc3cc(OC)c(OC)cc3C2c2ccc(F)cc2)cc1 (configuration not stated)	.	-	-	.	.
COc1cccc(NC(=O)CSCn2nnc3c(=O)[nH]c(Cc4ccc(F)cc4)nc32)c1	.	-	-	.	.
Cn1cnc([N+](=O)[O-])c1S(=O)(=O)Oc1ccc(Cl)cc1	-89	-	-	-	.
C=CC[n+]1c(-c2ccc(Cl)cc2Cl)csc1Nc1c(C)n(C)n(-c2ccccc2)c1=O	-81	-	-	-	-
COC(CNC(=O)c1ccc(N2CCCC2=O)cc1)OC	-51	-	-	-	-
COC(=O)c1ccc(OCC(O)CN2CCN(C(=O)c3ccco3)CC2)cc1 (configuration not stated)	-	-	-	-	-
CCOc1ccccc1NC(=O)Cn1c(=O)n(C(C)C)c(=O)c2oc3ccccc3c21	.	-	-	.	.
Cc1cc(C)cc(OCC(=O)Nc2nc3c(s2)CC(C(C)(C)C)CC3)c1 (configuration not stated)	.	-	-	.	.
CCN(Cc1ccccc1)Cc1ccc(OCc2ccccc2)cc1	-84	-	-	-	-
O=c1[nH]c(=S)[nH]c2c1[C@H](C1CC1)O[C@H](CCc1ccccc1)C2	-84	-	.	.	.
O=C1NC[C@@H](CCCCN2C[C@H](Cc3ccc(O)cc3)N(CC3CCCCC3)C(=O)C2=O)N(Cc2ccccc2)C1=O	-75	-	.	.	.
CCOc1ccc(NC(=O)CCc2nc3cccnc3n2Cc2ccc(OC)cc2)cc1	.	-	-	.	.
CCCn1c(=O)c2ccccc2n2c(SCCOc3ccc(Cl)cc3)nnc12	-50	-	-	-	-
COC(=O)[C@@]12CCCCN1[C@H](c1ccc(-c3ccc(Cl)c(Cl)c3)c(OC)c1)[C@@H]1C(=O)N(C)C(=O)[C@@H]12	-	41.4	-	-	.
CC(C)(C)[C@@H]1COC(=O)[C@H](Cc2ccc(F)cc2)CC/C=C\C[C@H](CC(=O)N(CCO)Cc2ccccc2)C(=O)N1	-	-	-	-	-
